Molecules are shown by their SMILES.

We go through 9 compounds from PubChem BioAssay.

For this assay, the target named is Epidermal growth factor receptor (Homo sapiens) (UniProt P00533). The assay is described as follows: compounds binding epidermal growth factor receptor – biochemical, small-molecule microarray, 635 nm fluorescence, primary screen (AID 1104).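 Further: score merges 667 nm emission intensity with spot signal to noise over triplicate slides.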 The settings on record: EGFR binding, higher = more signal.
Chain of Epidermal growth factor receptor (Homo sapiens) (P00533 whole entry, looked up): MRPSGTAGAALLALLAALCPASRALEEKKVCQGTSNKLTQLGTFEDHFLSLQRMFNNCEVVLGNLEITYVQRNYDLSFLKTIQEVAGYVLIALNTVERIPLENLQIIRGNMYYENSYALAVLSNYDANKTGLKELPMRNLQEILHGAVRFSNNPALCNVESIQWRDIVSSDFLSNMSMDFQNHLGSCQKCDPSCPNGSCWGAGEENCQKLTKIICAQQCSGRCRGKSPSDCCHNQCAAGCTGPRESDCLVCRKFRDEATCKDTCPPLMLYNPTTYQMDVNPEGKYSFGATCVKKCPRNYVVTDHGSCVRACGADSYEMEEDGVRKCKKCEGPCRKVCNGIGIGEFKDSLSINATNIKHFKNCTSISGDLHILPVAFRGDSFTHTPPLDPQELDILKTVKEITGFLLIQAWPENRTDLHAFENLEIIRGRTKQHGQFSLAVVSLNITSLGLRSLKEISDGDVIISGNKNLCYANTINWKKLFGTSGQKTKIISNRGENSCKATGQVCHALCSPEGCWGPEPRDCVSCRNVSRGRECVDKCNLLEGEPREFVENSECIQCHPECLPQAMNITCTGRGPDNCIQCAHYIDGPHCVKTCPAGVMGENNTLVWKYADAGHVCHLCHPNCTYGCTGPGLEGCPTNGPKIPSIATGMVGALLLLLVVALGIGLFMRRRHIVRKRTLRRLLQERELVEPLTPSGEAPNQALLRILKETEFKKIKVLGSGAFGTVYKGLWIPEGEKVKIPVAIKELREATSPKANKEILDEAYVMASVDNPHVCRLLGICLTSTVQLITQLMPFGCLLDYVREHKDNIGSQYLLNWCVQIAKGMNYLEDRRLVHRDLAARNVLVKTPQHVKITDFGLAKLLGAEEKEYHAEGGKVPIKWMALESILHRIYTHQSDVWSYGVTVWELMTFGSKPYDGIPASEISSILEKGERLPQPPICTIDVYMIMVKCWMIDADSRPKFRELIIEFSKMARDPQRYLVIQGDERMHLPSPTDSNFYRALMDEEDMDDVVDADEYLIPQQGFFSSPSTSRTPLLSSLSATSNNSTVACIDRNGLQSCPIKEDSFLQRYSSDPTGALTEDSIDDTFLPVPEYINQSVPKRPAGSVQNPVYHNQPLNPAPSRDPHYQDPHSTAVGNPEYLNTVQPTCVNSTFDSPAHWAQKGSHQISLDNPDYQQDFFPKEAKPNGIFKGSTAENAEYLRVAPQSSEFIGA
For `CC(=O)N1CC2(CC2)CC1c1ccccc1` (centres undefined), the composite z-score came out at 0.461.

`CC(C)[Si](C#CCCCC#N)(O[C@H](c1ccccc1)c1cn(Cc2ccccc2)nn1)C(C)C` had a composite z-score of 0.494.

Compound `COCCOC(=O)N1C(=O)[C@@]2(c3cc(C#CC4(O)CCCCCC4)ccc31)[C@H](c1ccc(O)cc1)N1[C@H](c3ccccc3)[C@H](c3ccccc3)OC(=O)[C@H]1[C@@H]2C(=O)N1CCN(c2ncccn2)CC1` gave a composite z-score of 0.149.

`CC1=C2[C@@H](CCc3ccccc3)OB(O)C[C@@H]2[C@@H]2C(=O)N(Cc3ccccc3)C(=O)[C@@H]2C1` returned a composite z-score of 0.427.

`CCOC(=O)C[C@H]1[C@H](OC(=O)Cc2ccc3c(c2)OCO3)[C@@H](NC(=O)C2CCCCC2)c2cc(OCCCO)ccc2N1C(=O)c1ccccc1`: the composite z-score is 0.073.

The compound `COCCCNC(=O)[C@@]1(CCC(=O)OC(C)(C)C)N=C(c2ccc(OCCCO)cc2)O[C@H]1c1ccccc1N=[N+]=[N-]` gave a composite z-score of -0.182.

`[N-]=[N+]=Nc1ccccc1C[C@]1(C(=O)NCC(O)CO)COC(c2ccc(OCCCO)cc2)=N1` (some centres undefined) had a composite z-score of -0.603.

As to `CCCC[C@@H](O)C1=C(COC)C[C@H]2C(=O)N(C)C(=O)[C@H]2[C@H]1CO`, the composite z-score was -0.0915.

`CCCCCCc1nc(Cc2cc(OC)c(OC)c(OC)c2)cc2c1[Si](C(C)C)(C(C)C)OC2` displayed a composite z-score of 0.192.
